Results as given in PubChem BioAssay (EPA / NIEHS).
Active and inactive are the calls of the source. The calls were made as follows: active = hit-call score of the fitted dose curve at least 0.9, where 1 is the maximum; inactive = score below 0.9.

Experiments:
Conditions in all cases: mRNA level, 48 h; actives raise or lower the signal
[1] = read-out: Cytochrome P450 7A1 (Homo sapiens) (UniProt P22680); test: LTEA_HepaRG_CYP7A1: Life Technologies and Expression Analysis (LTEA) Assay for Cytochrome P450 7A1 (CYP7A1) using HepaRG (AID 2283496)
How it was run: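 HepaRG, 48 h exposure, 8-pt half-log series from 100 uM, 0.5% DMSO vehicle, duplicates. Readout: TaqMan qRT-PCR mRNA vs three housekeeping genes; bidirectional curve fit against DMSO baseline.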

[2] = read-out: Glutathione S-Transferase (GSTA2), GSTA2 (gene 2939); test: LTEA_HepaRG_GSTA2: Life Technologies and Expression Analysis (LTEA) Assay for Glutathione S-Transferase (GSTA2) using HepaRG (AID 2283497)
How it was run: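 qRT-PCR readout of GSTA2 transcript, normalized to three housekeeping genes, fitted bidirectionally against 0.5% DMSO baseline. Differentiated HepaRG cells received compound for 48 h at 8 concentrations (top 100 uM, half-log steps).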

[3] = read-out: Glutamate-cysteine ligase catalytic (GCLC), GCLC (gene 2729); test: LTEA_HepaRG_GCLC: Life Technologies and Expression Analysis (LTEA) Assay for Glutamate-cysteine ligase catalytic (GCLC) using HepaRG (AID 2283498)
How it was run: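 HepaRG, 48 h exposure, 8-pt half-log series from 100 uM, 0.5% DMSO vehicle; TaqMan qRT-PCR for GCLC mRNA, housekeeping-normalized; bidirectional curve fit vs DMSO baseline.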

[4] = read-out: growth arrest and DNA damage 45 (GADD45G), GADD45G (gene 10912); test: LTEA_HepaRG_GADD45G: Life Technologies and Expression Analysis (LTEA) Assay for growth arrest and DNA damage 45 (GADD45G) using HepaRG (AID 2283499)
How it was run: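 Gain or loss of GADD45G mRNA, quantified by TaqMan qRT-PCR against three housekeeping genes, is fitted in both directions relative to 0.5% DMSO. Human HepaRG cultures receive test chemical for 48 h at up to 100 uM.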

[5] = read-out: Glutamate-cysteine ligase regulatory (GCLM), GCLM (gene 2730); test: LTEA_HepaRG_GCLM: Life Technologies and Expression Analysis (LTEA) Assay for Glutamate-cysteine ligase regulatory (GCLM) using HepaRG (AID 2283500)
How it was run: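 GCLM expression quantified by qRT-PCR, normalized to three housekeeping genes, after 48 h chemical treatment of HepaRG cells in duplicate at 8 concentrations (top 100 uM, half-log steps, 0.5% DMSO). Changes fitted both directions against vehicle.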

[6] = read-out: Glutathione S-transferase M3 (GSTM3), GSTM3 (gene 2947); test: LTEA_HepaRG_GSTM3: Life Technologies and Expression Analysis (LTEA) Assay for Glutathione S-transferase M3 (GSTM3) using HepaRG (AID 2283501)
How it was run: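 HepaRG, plated 48 h, then serum-free induction medium; test chemical 48 h, duplicate; 100 uM top, half-log x8, 0.5% DMSO. Read-out: GSTM3 mRNA (TaqMan qRT-PCR, Fluidigm array). Bidirectional fit vs DMSO.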

[7] = read-out: Heat shock 70 kDa protein 1 (HSPA1A), gene 3303; test: LTEA_HepaRG_HSPA1A: Life Technologies and Expression Analysis (LTEA) Assay for Heat shock 70 kDa protein 1 (HSPA1A) using HepaRG (AID 2283502)
How it was run: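 HSPA1A expression measured by qRT-PCR with ACTB/GAPDH/POLR2A normalization; curves fitted in both directions relative to DMSO vehicle. Exposure: 48 h in HepaRG cells, duplicate 8-point half-log series from 100 uM, 0.5% DMSO, serum-free induction medium.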

[8] = read-out: Hypoxia-inducible factor 1-alpha (Homo sapiens) (UniProt Q16665); test: LTEA_HepaRG_HIF1A: Life Technologies and Expression Analysis (LTEA) Assay for Hypoxia-inducible factor 1 (HIF1A) Trancription factor using HepaRG (AID 2283503)
How it was run: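 HIF1A transcript level read by qRT-PCR (ACTB, GAPDH, POLR2A normalization) after 48 h chemical exposure of HepaRG cultures. Eight half-log concentrations, top 100 uM, 0.5% DMSO vehicle, duplicates; bidirectional curve fit against DMSO baseline.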

[9] = read-out: 3-Hydroxy-3-Methylglutaryl-CoA Synthase 2 (HMGCS2), HMGCS2 (gene 3158); test: LTEA_HepaRG_HMGCS2: Life Technologies and Expression Analysis (LTEA) Assay for 3-Hydroxy-3-Methylglutaryl-CoA Synthase 2 (HMGCS2) using HepaRG (AID 2283504)
How it was run: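 HepaRG, plated 48 h then switched to serum-free induction media; cmpd 8-pt, max 100 uM, 1/2-log, 0.5% DMSO, n=2, 48 h. HMGCS2 mRNA by Fluidigm TaqMan qRT-PCR, ACTB/GAPDH/POLR2A norm; bidirectional fit vs DMSO.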

HGF (gene 3082) = test: LTEA_HepaRG_HGF: Life Technologies and Expression Analysis (LTEA) Assay for Hepatocyte Growth Facto (HGF) using HepaRG (AID 2283505)
How it was run: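 Read-out is HGF transcript level by qRT-PCR, normalized to three housekeeping genes, fitted bidirectionally against 0.5% DMSO vehicle. Human HepaRG cells received test chemicals for 48 h at up to 100 uM.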

[10] = read-out: Insulin Like Growth Factor 1 (IGF1), IGF1 (gene 3479); test: LTEA_HepaRG_IGF1: Life Technologies and Expression Analysis (LTEA) Assay for Insulin Like Growth Factor 1 (IGF1) using HepaRG (AID 2283506)
How it was run: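 Expression measured by TaqMan qRT-PCR on a Fluidigm array, with three housekeeping genes for normalisation, after 48 h treatment of HepaRG cells. Top concentration 100 uM with half-log steps, 0.5% DMSO vehicle, bidirectional fit.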

[11] = read-out: Intercellular Adhesion Molecule 1 (ICAM1), ICAM1 (gene 3383); test: LTEA_HepaRG_ICAM1: Life Technologies and Expression Analysis (LTEA) Assay for Intercellular Adhesion Molecule 1 (ICAM1) using HepaRG (AID 2283507)
How it was run: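 Readout is qRT-PCR mRNA level, normalized to three housekeeping genes and fitted bidirectionally against 0.5% DMSO vehicle. Human HepaRG cultures received compound for 48 h, top concentration 100 uM with half-log dilutions.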

[12] = read-out: Insulin-like growth factor-binding protein 1 (IGFBP1), IGFBP1 (gene 3484); test: LTEA_HepaRG_IGFBP1: Life Technologies and Expression Analysis (LTEA) Assay for Insulin-like growth factor-binding protein 1 (IGFBP1) using HepaRG (AID 2283508)
How it was run: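 Thawed HepaRG cells are plated for 48 h, switched to serum-free induction medium, then dosed in duplicate for another 48 h (100 uM top, half-log steps). Lysates in RLT go to qRT-PCR, and gain or loss of signal is fitted relative to vehicle.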

[13] = read-out: Interleukin 6 (IL6), IL6 (gene 3569); test: LTEA_HepaRG_IL6: Life Technologies and Expression Analysis (LTEA) Assay for Interleukin 6 (IL6) using HepaRG (AID 2283509)
How it was run: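 qRT-PCR read-out of IL6 transcript, normalized to three housekeeping genes, after 48 h chemical exposure of HepaRG cells; 8-point half-log series, top 100 uM, 0.5% DMSO vehicle. Bidirectional curve fitting against DMSO baseline.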

[14] = read-out: Interleukin 6 Receptor (IL6R), IL6R (gene 3570); test: LTEA_HepaRG_IL6R: Life Technologies and Expression Analysis (LTEA) Assay for Interleukin 6 Receptor (IL6R) using HepaRG (AID 2283510)
How it was run: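 IL6R transcript level by qRT-PCR after 48 h chemical exposure (8-point, half-log, max 100 uM, 0.5% DMSO vehicle) of HepaRG cells in serum-free induction medium. Normalized to three housekeeping genes; curves fitted in both directions relative to DMSO.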

[15] = read-out: Potassium channel subfamily K member 1 (KCNK1), KCNK1 (gene 3775); test: LTEA_HepaRG_KCNK1: Life Technologies and Expression Analysis (LTEA) Assay for Potassium channel subfamily K member 1 (KCNK1) using HepaRG (AID 2283511)
How it was run: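 HepaRG, 48 h exposure, 8-pt half-log series top 100 uM, 0.5% DMSO vehicle, duplicates. Readout: KCNK1 transcript by qRT-PCR (Fluidigm array), housekeeping-normalized; bidirectional curve fit relative to DMSO baseline.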

[16] = read-out: JUN Transcription Factor, JUN (gene 3725); test: LTEA_HepaRG_JUN: Life Technologies and Expression Analysis (LTEA) Assay for JUN Transcription Factor using HepaRG (AID 2283513)
How it was run: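 mRNA measured by TaqMan qRT-PCR after 48 h chemical exposure of HepaRG cultures; normalization to three housekeeping genes. Duplicate eight-point half-log curves from 100 uM in 0.5% DMSO; gain or loss fitted against DMSO baseline.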

[17] = read-out: Lipase C (LIPC), LIPC (gene 3990); test: LTEA_HepaRG_LIPC: Life Technologies and Expression Analysis (LTEA) Assay for Lipase C (LIPC) using HepaRG (AID 2283514)
How it was run: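 HepaRG, 48 h exposure, 8-pt half-log series from 100 uM in 0.5% DMSO, duplicates. Readout: LIPC mRNA by Fluidigm qRT-PCR, housekeeping-normalized (ACTB/GAPDH/POLR2A). Gain or loss fitted bidirectionally against DMSO baseline.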

[18] = read-out: Lipoprotein lipase (LPL), LPL (gene 4023); test: LTEA_HepaRG_LPL: Life Technologies and Expression Analysis (LTEA) Assay for Lipoprotein lipase (LPL) using HepaRG (AID 2283515)
How it was run: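 HepaRG, 48 h exposure, 8-pt half-log dilutions from 100 uM, 0.5% DMSO vehicle, duplicates; qRT-PCR (Fluidigm array) of LPL mRNA vs housekeeping genes; bidirectional curve fit relative to DMSO baseline.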

[19] = read-out: Keratin 19 (KRT19), KRT19 (gene 3880); test: LTEA_HepaRG_KRT19: Life Technologies and Expression Analysis (LTEA) Assay for Keratin 19 (KRT19) using HepaRG (AID 2283512)
How it was run: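 KRT19 transcript levels, measured by Fluidigm qRT-PCR against three housekeeping genes, are fitted for gain or loss of signal relative to DMSO. Human HepaRG cells receive test chemicals (top 100 uM, half-log steps, 0.5% DMSO) for 48 hours.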

Measured: AC50

Chain of Hypoxia-inducible factor 1-alpha (Homo sapiens) (Q16665 whole entry, looked up): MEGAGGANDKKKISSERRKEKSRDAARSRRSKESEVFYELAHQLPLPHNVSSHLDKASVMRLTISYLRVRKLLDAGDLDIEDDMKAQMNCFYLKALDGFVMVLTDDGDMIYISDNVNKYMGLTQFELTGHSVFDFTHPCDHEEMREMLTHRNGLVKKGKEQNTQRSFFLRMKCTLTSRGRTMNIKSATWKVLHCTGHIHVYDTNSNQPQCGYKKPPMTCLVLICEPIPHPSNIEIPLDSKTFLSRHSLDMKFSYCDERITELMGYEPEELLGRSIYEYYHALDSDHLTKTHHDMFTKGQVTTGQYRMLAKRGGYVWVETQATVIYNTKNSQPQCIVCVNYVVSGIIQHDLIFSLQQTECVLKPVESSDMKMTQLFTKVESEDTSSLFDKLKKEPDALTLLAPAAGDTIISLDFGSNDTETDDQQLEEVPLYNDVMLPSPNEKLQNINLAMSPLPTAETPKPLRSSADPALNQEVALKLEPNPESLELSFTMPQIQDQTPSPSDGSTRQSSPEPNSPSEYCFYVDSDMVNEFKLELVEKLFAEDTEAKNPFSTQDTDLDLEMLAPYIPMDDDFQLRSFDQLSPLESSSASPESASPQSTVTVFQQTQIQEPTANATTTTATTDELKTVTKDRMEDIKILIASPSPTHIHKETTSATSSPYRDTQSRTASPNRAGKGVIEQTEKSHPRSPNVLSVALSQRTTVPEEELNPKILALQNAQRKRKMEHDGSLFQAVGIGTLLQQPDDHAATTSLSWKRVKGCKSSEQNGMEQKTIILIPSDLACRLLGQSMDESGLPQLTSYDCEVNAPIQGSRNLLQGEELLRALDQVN

Nc1nc(N)nc(NC2CC2)n1
not listed: [19]
inactive: all other assays above

CCCSP(=O)(OCC)Oc1ccc(Br)cc1Cl (stereo not drawn)
not listed: [9] | [16]
inactive: all other assays above

CC(Oc1cccc(Cl)c1)C(=O)O (stereo not drawn)
not listed: [7] | [9] | [10] | [16]
inactive: all other assays above

CCC(=NOC/C=C/Cl)C1=C(O)CC(C2CCOCC2)CC1=O (stereo not drawn)
not listed: [9] | [18] | [19]
inactive: all other assays above

CCCCSP(=O)(SCCCC)SCCCC
active: [1] 50 µM | [10] 65.7 µM | [12] 64.2 µM | [17] 83.6 µM | [18] 68.5 µM
not listed: [9] | [16] | [19]
inactive: all other assays above

CC(=NC#N)N(C)Cc1ccc(Cl)nc1
not listed: [9]
inactive: all other assays above

CCC(=O)Nc1ccc(Cl)c(Cl)c1
active: [2] 72.5 µM | [5] 50 µM | [12] 50 µM
not listed: [9] | [18] | [19]
inactive: all other assays above
